# High-throughput results deposited in PubChem BioAssay by DiRusso Lab, Biochemistry Department, University of Nebraska.
# This excerpt belongs to a sample that is enriched for hits.
# Chlamy TAG = algal TAG accumulation induction | Chlamydomonas reinhardtii TAG, Nile Red fluorescence, 72 h | calls only at 10 µM (by protocol) | 0.84% of 44,000 active | AID 1159537; call rule not given here;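 also: hits raise Nile Red signal meaning more stored TAG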
# Starred values were filed as active, the others as inactive; i = inactive; + = active, no number.
SMILES,Chlamy TAG
Brc1ccc(OCCCn2ccnc2)cc1,i
CNCC(=O)NCC12CC3CC(CC(C3)C1)C2,i
Cc1ccccc1S(=O)(=O)CC(SC#N)c1ccccc1 (stereo not given),i
CCN(CCN(C)C)Cc1ccc(F)c(F)c1,i
O=C(Nc1ccc(F)cc1F)c1cccc(F)c1,i
Clc1ccc(OCCn2ccnc2)c(Cl)c1,i
CC1(C)CC(=O)C2=C(C1)OC(N)=C(C#N)C2c1cccc(Cl)c1 (stereo not given),i
CN(C)C(=O)CN(c1ccc(Oc2ccccc2)cc1)S(C)(=O)=O,i
Cc1cc(Cl)c(OCCn2ccnc2)c(Br)c1,+
Cc1cc(C)c(OCCN2CCOCC2)c(C)c1,i
Cc1cc(C(C)(C)C)ccc1OCCN1CCOCC1,i
Cc1c(C(=O)Nc2ccccc2C(N)=O)cccc1[N+](=O)[O-],i
O=C1NC(c2ccc([N+](=O)[O-])cc2)C(=C(O)c2ccccc2)C1=O (stereo not given),i
O=C(Nc1ccc([N+](=O)[O-])cc1Br)C1CC1(c1ccccc1)c1ccccc1 (stereo not given),i
CN1CCCN(Cc2ccc(-c3ccccc3[N+](=O)[O-])o2)CC1,i
O=C(NC1CCCCCCC1)c1ccccc1,i
CN1CCN(CCC(=O)Nc2ccccc2)CC1,i
O=C(Nc1ccc(F)c(F)c1)c1ccccc1Br,i
CCC(C)c1ccc(OCCCCN2CCN(C)CC2)cc1 (stereo not given),i
Brc1ccc(C2=CSC3=NCCN23)cc1,i
CCOc1ccc(N2CC(=O)NC2=O)cc1,i
O=C(Nc1ccc(N2CCN(C(=O)c3ccccc3)CC2)cc1)c1ccc(Cl)cc1Cl,+
C1=CC2CC1CC2CN1CCN(Cc2ccccc2)CC1 (stereo not given),+
c1ccc(CN2CCC(N3CCN(C4CC5CCC4C5)CC3)CC2)cc1 (stereo not given),+
O=C(CN1CCCCC1)NCC12CC3CC(CC(C3)C1)C2,+
SMILES,Chlamy TAG
COc1ccc(-c2cc(C(=O)N3CCCC3)c3cc(Br)ccc3n2)cc1,i
Cc1ccc(C(=O)Nc2ccc(Br)c3cccnc23)cc1,i
Cc1cc(Br)cc(C)c1NC(=O)c1cccc(Cl)c1Cl,i
Cc1ccc(C(=O)c2ccc(N3CCCC3)c([N+](=O)[O-])c2)cc1,i
Cc1ccc2nc(NC(=O)C3CCCCC3C(=O)O)sc2c1 (stereo not given),i
Cc1ccsc1/C=C(\C#N)c1nc(-c2ccc([N+](=O)[O-])cc2)cs1,+
COc1ccc(CN2CCC(C(=O)N3CCN(c4cccc(C)c4C)CC3)CC2)cc1,i
N#C/C(=C\c1ccc([N+](=O)[O-])cc1)c1nc(-c2ccc(F)cc2)cs1,i
COc1ccccc1C(=O)Nc1sc2c(c1C(=O)NC1CCS(=O)(=O)C1)CCCC2 (stereo not given),i
Cc1ccc(OCCOCCN2CCN(C)CC2)c(I)c1,+
COc1ccc(C)cc1NCc1ccc(SC)cc1,i
O=C(CCCc1ccccc1)Nc1ccc(F)cc1F,i
CC1(C)Oc2ccc(NC(=O)c3ccc(C(=O)c4ccccc4)cc3)cc2O1,+
C1=CC2CC1CC2CN1CCN(C2CCC(c3ccccc3)CC2)CC1 (stereo not given),+
CCCc1nc2sc3c(c2c(=O)n1N)CCCC3,i
CCCC(C)C(=O)Nc1ccc(F)cc1F (stereo not given),i
CC(=O)Nc1nc(SCc2ccccc2Cl)n[nH]1,i
O=C(CN1CCCCC1)NC12CC3CC(CC(C3)C1)C2,+
COCCCN1C(=O)c2ccc(C(=O)Nc3ccc(F)cc3)cc2C1=O,i
CC1CCCC(NC2CCN(Cc3ccccc3)CC2)C1 (stereo not given),i
c1ccc(N2CCN(Cc3ccco3)CC2)cc1,i
O=C(Nc1ccccc1C(=O)NCc1ccccc1)c1ccc(F)cc1,+
Cc1csc(NC(=O)c2c(O)c3ccccc3n(C)c2=O)n1,i
C=CCc1ccccc1OCC(O)CN1CCC(C)CC1 (stereo not given),i
C=CCc1ccccc1OCCCCN1CCOCC1,i
SMILES,Chlamy TAG
Cc1sc2nc(SCC(=O)Nc3ccccc3F)n(-c3ccccc3)c(=O)c2c1C,i
CCCC(=O)Nc1ccc(NC(=O)c2ccc(Br)cc2)cc1,i
C1=CC2CC1CC2CN1CCN(c2ccccc2)CC1 (stereo not given),+
CSCCC(C(O)=C(C#N)c1nc2ccccc2[nH]1)N1C(=O)c2ccccc2C1=O (stereo not given),i
Cc1ccc(S(=O)(=O)N2CCN(c3nc(-c4ccccc4)cs3)CC2)cc1,i
CCN(CC)CC(=O)Nc1ccc(Br)cc1,+
O=C(COc1ccc(Cl)cc1)N1CCN(c2cccc(Cl)c2)CC1,i
COc1ccc(CN2CCN(Cc3ccc(OC)c(OC)c3)CC2)cc1,i
COc1ccc(C(=O)NCCOc2ccc(C)cc2)cc1OC,i
C(=C(c1nnnn1-c1ccccc1)c1nnnn1-c1ccccc1)c1ccccc1,i
CN1CCN(CC#CC=C(c2ccccc2)c2ccccc2)CC1,+
COc1ccc(C(=O)c2ccc(N3CCN(C)CC3)c([N+](=O)[O-])c2)cc1,+
Cc1cc(C(C)(C)C)ccc1OCCCN1CCN(C)CC1,i
CCN1C(=O)C(O)(CC(=O)c2ccccc2)c2ccccc21 (stereo not given),i
CCN1CCN(CC2CC3C=CC2C3)CC1 (stereo not given),i
CN1CCN(CCCCOc2ccc(C(=O)c3ccccc3)cc2)CC1,i
CN1CC=C(CNc2cccc3c2CCCC3)CC1,+
C1=CC2CC1CC2CN1CCN(Cc2ccncc2)CC1 (stereo not given),i
Cc1ccc(C(=O)Nc2nccs2)cc1Br,i
Fc1ccc(C2=CSC3=NCCN23)cc1,i
CC(O)c1nc2ccccc2n1Cc1ccccc1Cl (stereo not given),i
O=[N+]([O-])c1ccc(O)c(CN2CCOCC2)c1,i
Clc1ccc(N2CCN(Cc3cccs3)CC2)cc1,i
CCN1/C(=C/C(C)=O)Sc2ccccc21,i
Cc1cc(Cl)c(OCCOCCN2CCN(C)CC2)c(Br)c1,+
SMILES,Chlamy TAG
Cc1cc(C)nc(SCC(=O)Nc2nc3ccc([N+](=O)[O-])cc3s2)n1,i
Clc1ccc(OCCn2ccnc2)c(Br)c1,i
CCN(CC)c1ccc(CN2CCSCC2)cc1,i
CCOc1ccc(N(C(C)C(=O)NCc2ccccc2OC)S(C)(=O)=O)cc1 (stereo not given),i
O=C(CCc1ccccc1)Nc1ccc2c(c1)C(=O)NC2=O,i
C=CCOc1c(Cl)cc(C=O)cc1OC,i
O=C(CCN1CCOCC1)NC12CC3CC(CC(C3)C1)C2,i
O=C(NCCCNc1ccc([N+](=O)[O-])cc1)c1cc(F)c(F)cc1Cl,i
CCOC(=O)N1CCN(C/C(C)=C/c2ccccc2)CC1,i
CN1CCN(CCOCCOc2c(Cl)cc(Cl)cc2Cl)CC1,i
COc1ccc(OCCCN2CCCCC2)cc1,+
Cc1ccc(NC(=O)Cc2ccc(Br)cc2)cc1,i
COc1ccc(CNCc2ccc(C)cc2C)c(OC)c1,i
CC1CCCN(C(=O)COc2ccc(Cl)cc2)C1 (stereo not given),+
C/C=C(\C)CN1CCN(c2cc(C)ccc2C)CC1,i
O=C(c1ccccc1I)N1CCN(c2ccc([N+](=O)[O-])cc2)CC1,i
